Source: PubChem BioAssay (National Center for Advancing Translational Sciences (NCATS))
KB-V1 cytotox: qHTS assay for MDR1-selective chemotherapeutics: Primary screen using the drug-selected MDR subline cells KB-V1; KB-V1 MDR cells viability, CellTiter-Glo, 72 h; Potency, µM (series often up to 46.1 µM), hits mostly cytotoxic; 3.4% of 400,000 active; AID 1347076, 2019; note: nearly all actives have a fitted effect of over 60% in size
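KB-V1 cells (P-gp-expressing MDR subline of KB-3-1) in phenol-red-free DMEM with 10% FBS were exposed to library compounds over a concentration series for 72 h at 37 degrees C. Viability read by CellTiter-Glo luminescence; concentration-effect curves fitted after normalization.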
MCF10A rereplic: A quantitative high throughput screen for small molecules that induce DNA re-replication in MCF 10a normal breast cells; Potency, µM (titrated, usually from 46.1 µM), actives largely listed as activators; MCF 10A DNA re-replication, Hoechst nuclear intensity, 48 h; 2.9% of 350,000 active; note: nearly all actives have a fitted effect of over 50% in size
SW480 rereplic: A quantitative high throughput screen for small molecules that induce DNA re-replication in SW480 colon adenocarcinoma cells; SW480 DNA re-replication, Hoechst DNA content imaging, 48 h; Potency, µM (series often up to 46.1 µM), actives largely listed as activators; 1.8% of 340,000 active; AID 624297, 2012; note: nearly all actives have a fitted effect of over 55% in size
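Cells (250 per well) received 23 nL compound or DMSO by pin tool and were kept 48 hr at 37 C, 5% CO2. Nuclei were then stained with Hoechst for 40 min and scanned for DNA content.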
KB-3-1 cytotox: qHTS assay for MDR1-selective chemotherapeutics: Primary screen using the parental adenocarcinoma cell KB-3-1 | KB-3-1 viability, CellTiter-Glo ATP luminescence, 72 h | Potency, µM (top dose mostly 46.1 µM), usual class: cytotoxic | 1.4% of 400,000 active | AID 1347075, 2019; note: nearly all actives have a fitted effect of over 60% in size
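Cytotoxicity measured as CellTiter-Glo luminescence after 72 h at 37 C. Compound titrations were pinned onto drug-naive KB-3-1 parental adenocarcinoma cells grown in DMEM with 10% FBS, and normalized data fitted to concentration-response curves.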
IL-1B inflam inh: qHTS for Inhibitors of Inflammasome Signaling: IL-1-beta AlphaLISA Primary Screen; activity change, % at 57.5 µM; THP-1 LPS/ATP IL-1B secretion, AlphaLISA, 16 h; active compounds read low; 4.7% of 360,000 active; in the data active = activity change below about -50%; inconclusive = mostly about -30% to -49%
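Secreted IL-1B measured by AlphaLISA bead assay after 16 h compound exposure of THP-1 cells; compounds (final up to 57.5 uM) added 1 h before LPS (250 ng/mL) and ATP (1.25 mM) stimulation; lower signal means less secretion.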
Large screens that a line does not name were inactive. Shown are actives, neighbours in structure and some others; about 9.9% of the full set was active somewhere. Unless noted, calls come from the whole dose curve; as a rule, active = well fitted curve in the direction sought with a large enough effect; inconclusive = small, poorly fitted or top-dose-only effect, or another doubt; inactive = no such curve, though single readings can be large; an effect the other way counts as inactive or inconclusive.

Cc1nc(Nc2cc(F)ccc2C)c2nnn(Cc3ccccc3)c2n1	IL-1B inflam inh inconclusive
O=C1/C(=C\c2cc([N+](=O)[O-])ccc2O)SC(=S)N1Cc1ccc(Cl)cc1	KB-V1 cytotox 23µM, MCF10A rereplic inconclusive, KB-3-1 cytotox inconclusive
CC(C)Cn1c(N)c(C(=O)COC(=O)c2cc(C(F)(F)F)nc3c(C(F)(F)F)cccc23)c(=O)n(C)c1=O	none (no result: KB-V1 cytotox, KB-3-1 cytotox, IL-1B inflam inh)
O=[N+]([O-])c1ccccc1-c1ccc(C(=S)N2CCCC2)o1	SW480 rereplic 8.2µM
Cc1nc(-c2cccnc2)sc1C(=O)Nc1ccc(Cl)cc1	KB-V1 cytotox 18µM
CN(C)c1cc[n+](CC(=O)c2ccc(OC(F)F)cc2)cc1	KB-3-1 cytotox 18.4µM
COC(=O)c1cccc(S(=O)(=O)N2CCC(NC(=O)NC34CC5CC(CC(C5)C3)C4)CC2)c1	KB-V1 cytotox 11.6µM
Cc1cccc(NC(=O)C2(c3ccccc3)CC2(Cl)Cl)c1 (stereo not given)	KB-V1 cytotox inconclusive, MCF10A rereplic inconclusive, KB-3-1 cytotox inconclusive
C=C1CCC[C@]2(C)C[C@H]3OC(=O)C(CNCCN(C)C)[C@H]3CC12 (stereo not given in full)	KB-V1 cytotox inconclusive, SW480 rereplic inconclusive
Cc1ccsc1C(=O)OCC(=O)c1ccc(OC(F)F)cc1	none
O=C(C[n+]1cccc(CNC(=O)c2ccc(OC(F)F)cc2)c1)Nc1ccc(F)cc1	none (no result: SW480 rereplic)
CC1(C)[C@@H](O)CC[C@]2(C)[C@H]3C(=O)C=C4[C@@H]5C[C@@](C)(C(=O)O)CC[C@]5(C)CC[C@@]4(C)[C@]3(C)CC[C@@H]12	none
Cc1csc(N/N=C/c2ccccn2)n1	KB-V1 cytotox inconclusive, MCF10A rereplic inconclusive, SW480 rereplic 3.66µM, KB-3-1 cytotox inconclusive, IL-1B inflam inh -99.8
COc1ccccc1Nc1nc(N)nc(CN2CCN(c3ccccc3)CC2)n1	KB-V1 cytotox inconclusive, MCF10A rereplic inconclusive
CC(C)CC(=O)NN(C)c1nc(-c2ccccc2)nnc1C(F)(F)F	none
Cc1ccc(NC(NC(=O)c2ccccc2[N+](=O)[O-])C(Cl)(Cl)Cl)cc1 (stereo not given)	KB-V1 cytotox 21µM
CCOc1ncccc1C(=O)OCC(=O)c1cc(OC)c(OC)c(OC)c1	none
Cc1ccc2c(Cl)c(Cc3ccccc3)c(=S)[nH]c2n1	KB-3-1 cytotox inconclusive
CC(=O)NCCNc1nc(NC(C)C)nc2ccsc12	none (no result: MCF10A rereplic, SW480 rereplic)
COc1ccc(Nc2c3c(nc4ccccc24)CCC3)cc1	KB-V1 cytotox 21µM, KB-3-1 cytotox inconclusive (no result: IL-1B inflam inh)
O=C(Nc1ccncc1)Nc1cc(Cl)ccc1Cl	SW480 rereplic inconclusive, IL-1B inflam inh -54
CC(C)CC1(C(=O)NCc2cc(F)cc(C(F)(F)F)c2)C=CCN1C(=O)c1ccccc1 (stereo not given)	MCF10A rereplic 1.5µM
CC[n+]1c(C=C2C=C(C)OC(C)=C2)sc2ccccc21	KB-V1 cytotox inconclusive, MCF10A rereplic inconclusive, SW480 rereplic 18.4µM, KB-3-1 cytotox inconclusive, IL-1B inflam inh -94.8
CC(NCC(O)COC1CCC(C(C)(C)C)CC1)c1ccccc1 (stereo not given)	MCF10A rereplic inconclusive, IL-1B inflam inh -67
CCOC(=O)c1cnc2c(OC)cccc2c1N1CCN(c2ccccc2F)CC1	none (no result: MCF10A rereplic, SW480 rereplic, IL-1B inflam inh)
Cc1cccc(OCc2nnc(SCC(=O)N3c4ccccc4CCc4ccccc43)o2)c1	KB-V1 cytotox inconclusive, IL-1B inflam inh inconclusive
O=C(O)c1cc(/C=C/c2ccc(N3CCOCC3)c([N+](=O)[O-])c2)nc2ccccc12	none
CCOC(=O)c1ccc(-c2cc(C)no2)[nH]1	KB-V1 cytotox inconclusive
CCOc1ccccc1C(=O)Nc1ccccc1-c1ccccc1	KB-V1 cytotox 14.6µM, MCF10A rereplic 20.6µM, KB-3-1 cytotox inconclusive
CC(O)(c1ccccc1)C(c1ccccc1)C1CCCCN1 (stereo not given)	KB-V1 cytotox inconclusive, IL-1B inflam inh inconclusive
CCn1c2c(c3cc(Br)ccc31)CCC/C2=N\O	KB-V1 cytotox inconclusive, MCF10A rereplic 12.6µM, KB-3-1 cytotox inconclusive
CCN(CC)c1ccc(/C=N/NC(=O)CNC(=O)C2COc3ccccc3O2)c(O)c1 (stereo not given)	KB-V1 cytotox inconclusive, MCF10A rereplic 6.5µM, SW480 rereplic 6.5µM, KB-3-1 cytotox inconclusive
COc1cc(C2NC(=O)NC(C)=C2C(=O)OCC2CCCCC2)ccc1O (stereo not given)	KB-V1 cytotox inconclusive
Cc1ccc(S(=O)(=O)NCc2ccc(C(=O)N3CCN(Cc4ccccc4)CC3)cc2)cc1	KB-V1 cytotox inconclusive, KB-3-1 cytotox 23.1µM, IL-1B inflam inh -79.4
CN(C)CCCN1c2ccccc2Sc2ccc3ccccc3c21	KB-V1 cytotox 18.4µM, MCF10A rereplic inconclusive, SW480 rereplic inconclusive, KB-3-1 cytotox inconclusive, IL-1B inflam inh -101.9
COc1cccc(CNC(=O)N[C@@H](C)C(=O)O)c1	none
CCN1C(=O)S/C(=C/c2c(OCc3ccc(C(=O)O)cc3)ccc3ccccc23)C1=O	MCF10A rereplic 6.5µM
CCC(=O)Nc1cccc(C2=NOC3(C2)C[C@@H](C(N)=O)N(C(=O)COc2ccc(Cl)cc2)C3)c1 (stereo not given in full)	none
COc1ccc(NC(=S)NC2CCCCCC2)c(OC)c1	KB-V1 cytotox 18.4µM, KB-3-1 cytotox inconclusive
Cc1ccc2[nH]c(O)c(N=Nc3nc4ccccc4s3)c2c1	KB-V1 cytotox 13µM, KB-3-1 cytotox inconclusive
O=C(OCC(=O)N1CCOCC1)c1cc(-c2ccccc2)nc2ccccc12	MCF10A rereplic inconclusive
COc1ccc(C2Cc3ccccc3C(=O)O2)cc1 (stereo not given)	KB-V1 cytotox inconclusive, SW480 rereplic 20.6µM
O=C1/C(=C/c2ccc(O)cc2)SC(=S)N1Cc1cccnc1	none
COc1ccc(CC(=O)Nc2cccc(SC)c2)cc1OC	KB-V1 cytotox 15µM, KB-3-1 cytotox inconclusive
Cc1cc(NC(=O)c2ccc(NC(=O)c3cccs3)cc2)no1	KB-V1 cytotox 14.6µM
C/C(=N\NC(=O)c1c(Cl)cnn1C)c1cccc(NC(=O)COc2ccccc2)c1	MCF10A rereplic 16.4µM
CCOC(=O)Cc1ccc(NC(=O)c2ccc(C(C)(C)C)cc2)cc1	KB-V1 cytotox inconclusive, KB-3-1 cytotox inconclusive, IL-1B inflam inh -56
COc1ccc(C2=CC(c3ccc(F)cc3)n3nnnc3N2)cc1 (stereo not given)	MCF10A rereplic 23µM, SW480 rereplic 15µM, IL-1B inflam inh inconclusive
Cc1c(Cl)cccc1N=c1c([N+](=O)[O-])nn(-c2ccccc2)n1O	none
CC(C)CCOc1ccc(C2=NNC(=O)CC2)cc1	KB-V1 cytotox 1.84µM, KB-3-1 cytotox inconclusive
